Source: PubChem BioAssay (Tox21)
Results filed as inconclusive are left out. A call without a number means that no potency is given here. Active and inactive are the calls of the source. Calls come from the whole dose curve.

Assay: qHTS assay for small molecule agonists of the p53 signaling pathway - cell viability (AID 651633); note: nearly all actives have a fitted effect of over 30% in size
Conditions: p53RE-bla HCT-116 viability, ATP luminescence, 16 h; series mostly up to 83.3 µM
Excerpt: National Center for Advancing Translational Sciences [NCATS]
NIH Chemical Genomics Center [NCGC]
U.S. Environmental Protection Agency [EPA]
National Institutes of Environmental Health Sciences [NIEHS]
National Toxicology Program [NTP]
U.S. Food and Drug Administration [FDA]
p53, a tumor suppressor protein, is activated following cellular insult, including DNA damage and other cellular stresses. The activation of p53 regulates cell fate by inducing DNA repair, cell cycle arrest, apoptosis, or cellular senescence. The activation of p53, therefore, is a good indicator of DNA damage and other cellular stresses. […] The activation of the reporter gene under culture conditions can be detected by fluorescence intensity. This cell line was used to screen the Tox21 compound library in a 1536-well plate format and to identify agonists that activate the p53 signaling pathway.
Tox21 Assay Protocol Summary:
The p53RE-bla cells were dispensed at 4,000 cells/5 ul/well in 1536-well black wall/clear bottom plates using a Multidrop dispenser. After the assay plates were incubated at a 37 C/5% CO2 incubator for 5 hours, 23 nL of compounds dissolved in DMSO, positive controls or DMSO only was transferred to the assay plate by a pin tool. The plates were incubated at 37 C for 16 hours. After 1 uL of LiveBLAzerTM B/G FRET substrate was added using a Flying Reagent Dispenser, the plates were incubated at room temperature for 2 hours, and fluorescence intensity was measured by an Envision plate reader.
For cell viability readout that measures cytotoxicity, 4 ul/well of CellTiter-Glo reagent was added into the assay plates using a Flying Reagent Dispenser. After 30 min incubation at room temperature, the luminescence intensity in the plates was measured using a ViewLux plate reader.
Potency is the fitted concentration of half-maximal effect.

Compound | Potency
C=CC[N+]1([C@H]2C[C@H]3[C@@H]4CC[C@H]5C[C@H](OC(C)=O)[C@@H](N6CCCCC6)C[C@]5(C)[C@H]4CC[C@]3(C)[C@H]2OC(=O)CC)CCCCC1 | inactive
Cc1ccccc1N=Nc1ccc(N=Nc2c(O)ccc3ccccc23)c(C)c1 | inactive
NCCCOCCOCCOCCCN | inactive
O=C1CCCCCO1 | inactive
CCOC(=O)[C@H](CCc1ccccc1)N[C@H]1CCc2ccccc2N(CC(=O)O)C1=O | inactive
CCCCCCCCCCCCCCCCCBr | inactive
CCCC(=O)OCC | inactive
CCCCCCCCCC=O | inactive
CC(=O)CC(=O)c1ccccc1 | inactive
CCCc1ccccc1 | inactive
CC/C(=C\C(=N/O)C(N)=O)C(C)[N+](=O)[O-] (stereo not given) | inactive
CC(=O)OCCc1ccccc1 | inactive
C[C@@H](C1=C(CCN(C)C)Cc2ccccc21)c1ccccn1 | inactive
CCOc1nc2cccc(C(=O)O)c2n1Cc1ccc(-c2ccccc2-c2nn[nH]n2)cc1 | 29.8 µM (active)
CN(C)CC[C@@H](c1ccc(Br)cc1)c1ccccn1 | inactive
O=C(CC(=O)c1ccccc1)c1ccccc1 | inactive
CCCCOc1cc(C(=O)OCCN(CC)CC)ccc1N | inactive
CC(=O)c1ccc2c(c1)[C@H](NC(=O)c1ccc(F)cc1)[C@@H](O)C(C)(C)O2 | inactive
O=C(O)Cc1sc(-c2ccccc2)nc1-c1ccc(Cl)cc1 | inactive
CCC(C)N(C)C(=O)c1cc2ccccc2c(-c2ccccc2Cl)n1 (stereo not given) | inactive

Compound | Potency
O=C1c2cccc(O)c2C(=O)c2c(O)cc(CO)cc21 | inactive
CCc1nn(C2CCCCC2)c2cc(C3(C#N)CCC(C(=O)O)CC3)ccc12 (stereo not given) | inactive
COC(=O)CSc1cc(N=c2sc(=O)n3n2CCCC3)c(F)cc1Cl | inactive
CCCCOC(O)CC (stereo not given) | inactive
Cn1sccc1=O | inactive
C1CCC2OC2C1 (stereo not given) | inactive
CNCC[C@@H](Oc1ccccc1C)c1ccccc1 | inactive
CN(C)CC/C=C1\c2ccccc2COc2ccccc21 | inactive
Cc1ccccn1 | inactive
O=C(O)C1CCC(C(=O)O)CC1 (stereo not given) | inactive
CCN(CC)CCOC(=O)C1(c2ccccc2)CCCC1 | inactive
O=C(O)c1cccc(N(Cc2cccnc2)c2ccc(OC(F)F)c(OC(F)F)c2)c1 | inactive
Cn1c(N)nc2nc[nH]c2c1=O | inactive
CC(=O)[C@@]1(O)CC[C@H]2[C@@H]3C[C@H](C)C4=CC(=O)CC[C@]4(C)[C@H]3CC[C@@]21C | inactive
Cc1ccc(O)c([C@H](CCN(C(C)C)C(C)C)c2ccccc2)c1 | inactive
O=C(O)Cn1c(C(=O)Nc2nc(-c3ccccc3Cl)cs2)cc2ccccc21 | inactive
Cc1cccc(Oc2ccccc2)c1 | inactive
NC1CCN(c2nc3c(cc2F)c(=O)c(C(=O)O)cn3-c2ccc(F)cc2F)C1 (stereo not given) | inactive
c1ccc(OCc2ccc(CCCN3CCOCC3)cc2)cc1 | inactive
CCCCCCCC/C=C\CCCCCCCC(N)=O | inactive
